An excerpt weighted towards active compounds, which were near 1.1% of everything screened.
Mtb betalactam – beta-lactam sensitization of Mtb H37Rv. 330,000 compounds, 0.27% hits. AID 434955. inhibition, % at 25 µM. M. tuberculosis H37Rv growth with meropenem, percent inhibition; call rule not given here;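 also: growth measured after seven days incubation then overnight dye step; 0% = bacteria only wells and 100% = bacteria with antibiotic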
SSB-PriA inh – inhibitors of Klebsiella pneumoniae PriA binding to SSB C-terminal tail; AID 1272365; 430,000 compounds, 0.6% hits; inhibition, % at 33 µM; AlphaScreen SSBct-PriA binding, biotinylated peptide; in the data active = inhibition mostly above about 37%, no sharp cut-off; inactive = mostly below about 20%;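 also: plate controls were negative control peptide for no effect and reference peptide for full effect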
Mtb UGM inh – blocks M. tuberculosis UGM enzyme | purified UGM, fluorescence polarization probe displacement | 320,000 compounds, 0.06% hits | P9WIQ1 | inhibition, % at 10 µM; in the data active = inhibition above about 10%, passing the limit was not always enough; inconclusive = no clear call, values can overlap the other calls
Rv3671c protease – Rv3671c (M. tuberculosis) protease inhibition; inhibition, % at 5.96 µM; 320,000 compounds, 0.048% hits; AID 2606; in the data active = inhibition above about 38%;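 also: extracellular domain of Rv3671c used as enzyme; 0% = enzyme with DMSO and 100% = no enzyme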
Target sequence (P9WHR9 whole entry, looked up, the tested form may be a part): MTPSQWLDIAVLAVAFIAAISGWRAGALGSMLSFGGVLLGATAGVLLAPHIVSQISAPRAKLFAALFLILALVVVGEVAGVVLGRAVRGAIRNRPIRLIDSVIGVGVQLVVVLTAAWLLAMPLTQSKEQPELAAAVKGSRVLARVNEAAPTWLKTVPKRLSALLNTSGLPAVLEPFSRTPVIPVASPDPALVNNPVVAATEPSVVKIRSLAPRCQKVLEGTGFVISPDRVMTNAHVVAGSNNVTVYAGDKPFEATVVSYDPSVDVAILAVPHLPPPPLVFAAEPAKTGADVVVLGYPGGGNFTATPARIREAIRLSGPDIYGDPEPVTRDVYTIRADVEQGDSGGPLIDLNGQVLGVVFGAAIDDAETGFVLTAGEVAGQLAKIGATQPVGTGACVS
RecA splice inh – Mtb RecA intein splicing inhibition; P9WHJ3; cell-free RecA intein splicing, fluorescence; 290,000 compounds, 0.75% hits; inhibition, % (test concentration not listed); in the data active = inhibition above about 30%; inconclusive = no clear call, values can overlap the other calls;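 also: 0% = vehicle wells and 100% = reference inhibitor control wells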
Numbers without * were called inactive.

How did S=C(Nc1ccccc1)c1ccccn1 do in these assays?
Mtb betalactam: 100; SSB-PriA inh: 72*; Mtb UGM inh: 0; Rv3671c protease: 8; RecA splice inh: 1

How did COc1ccccc1NC(=O)c1oc2ccccc2c1NC(=O)Cc1ccc(-c2ccccc2)cc1 do in these assays?
SSB-PriA inh: -19

Results for O=C1C2=C(NC(=S)NC2c2ccc(Cl)cc2)NC(c2ccc(Cl)cc2)N1c1ccc(Cl)cc1 (stereo unspecified) ?
Mtb betalactam: -1; SSB-PriA inh: -7; Mtb UGM inh: 0; Rv3671c protease: 0; RecA splice inh: 37*

Results for O=C(NC(=S)Nc1ccccc1N1CCCC1)c1ccc([N+](=O)[O-])cc1 ?
Mtb betalactam: -3; SSB-PriA inh: 70*; Mtb UGM inh: -3; Rv3671c protease: 5; RecA splice inh: 12

Results for Oc1ccc(CSC2CCCCC2)c2cccnc12 ?
SSB-PriA inh: 69*

What do the screens show for `CC1CN(c2oc(COc3ccc(Cl)cc3Cl)nc2C#N)CC(C)O1` (stereo unspecified)?
Mtb betalactam: -15; SSB-PriA inh: 43*; Mtb UGM inh: 2; Rv3671c protease: 4; RecA splice inh: 4

How did CCOC(=O)C1=C(O)/C(=C/c2cn(CC(=O)NCC3CCCO3)c3ccccc23)SC1=Nc1ccc(C)cc1 (stereo unspecified) do in these assays?
Mtb betalactam: 12; SSB-PriA inh: 4; Mtb UGM inh: 22*; Rv3671c protease: 11

What do the screens show for `COc1ccc(C(=O)N2CCN(c3nccn3-c3ccc(C)cc3)CC2)c(OC)c1`?
SSB-PriA inh: 38*

What do the screens show for `COc1ccc(C(=O)Nc2cccc(-n3c(C)nc4ccccc4c3=O)c2)cc1OC`?
SSB-PriA inh: 6

What do the screens show for `O=C(Nc1cccc(OC(=O)c2ccc(Br)o2)c1)c1ccccc1`?
Mtb betalactam: -4; SSB-PriA inh: -34; Mtb UGM inh: 1; Rv3671c protease: 10; RecA splice inh: 43*

Results for O=C(O)c1ccc(O)cn1 ?
SSB-PriA inh: 88

Results for CCCN1CCCc2cc(CCNS(=O)(=O)c3ccc(CC)cc3)ccc21 ?
SSB-PriA inh: 51*

What do the screens show for `O=C(c1ccccc1)c1ccc2c3c(cccc13)CC2`?
SSB-PriA inh: -2

How did O=C(O)CN1C(=O)/C(=C\c2ccccc2OCc2ccc(Cl)cc2Cl)SC1=S do in these assays?
Mtb betalactam: 2; SSB-PriA inh: 10; Mtb UGM inh: -2; Rv3671c protease: -23; RecA splice inh: 8

What do the screens show for `CC(=O)c1ccc2c(c1)NC(=O)CO2`?
SSB-PriA inh: -5

Results for CCn1c(=O)c(C(=O)Nc2ccc(C)c(Cl)c2)c(O)c2ccccc21 ?
SSB-PriA inh: -18

Results for Nc1ccc(N=Nc2ccc(N)cc2)cc1 ?
Mtb betalactam: 3; SSB-PriA inh: 15; Mtb UGM inh: -3; Rv3671c protease: 9; RecA splice inh: 1

What do the screens show for `COCCN1CCCc2ccc(NS(=O)(=O)c3ccc(C(C)(C)C)cc3)cc21`?
SSB-PriA inh: 39*

How did Cc1ccc2ncnc(NCC(=O)O)c2c1 do in these assays?
SSB-PriA inh: -15

Results for Cc1ccc(/C([O-])=C(/C(=S)NCc2ccco2)[n+]2ccccc2)cc1 ?
Mtb betalactam: -16; Mtb UGM inh: -1; Rv3671c protease: 8; RecA splice inh: 4

How did Cc1ccc2c(c1)-c1c(ssc1=S)C(C)(C)N2C(=O)CSC1=NCCS1 do in these assays?
Mtb betalactam: inconclusive; SSB-PriA inh: -18; Mtb UGM inh: 2; Rv3671c protease: 1; RecA splice inh: 30*

What do the screens show for `COc1ccc(/C=C2\Oc3cc(OCC(=O)N4CCC[C@H]4C(=O)O)ccc3C2=O)c(OC)c1`?
Mtb betalactam: -3; SSB-PriA inh: -4; Mtb UGM inh: -2; Rv3671c protease: -8; RecA splice inh: -2

Results for Cc1cc(C=O)c(C)n1-c1ccc(NC2CCCC2)c([N+](=O)[O-])c1 ?
Mtb betalactam: 0; SSB-PriA inh: 68*; Mtb UGM inh: -1; Rv3671c protease: 10; RecA splice inh: 5

Results for CC1(C)N=C(SCC(=O)Nc2ccc(Cl)cc2)C(c2ccccc2)=N1 ?
Mtb betalactam: 2; SSB-PriA inh: -3; Mtb UGM inh: 2; Rv3671c protease: -9

What do the screens show for `Cc1ccc(CNC(=O)CN2C(=O)COc3ccc(C)cc32)cc1`?
Mtb betalactam: -2; SSB-PriA inh: 39*; Mtb UGM inh: -3; Rv3671c protease: 1; RecA splice inh: -1
